Results on 40 compounds are retold here after PubChem BioAssay.

Broadly, the inhibition is the relative decrease from the control value, in per cent.

Activity calls are given as the source filed them. The rule behind the calls is not given here.

Sequence of Pantothenate synthetase (Mycobacterium tuberculosis (strain ATCC 25618 / H37Rv)) (P9WIL5 whole entry, looked up): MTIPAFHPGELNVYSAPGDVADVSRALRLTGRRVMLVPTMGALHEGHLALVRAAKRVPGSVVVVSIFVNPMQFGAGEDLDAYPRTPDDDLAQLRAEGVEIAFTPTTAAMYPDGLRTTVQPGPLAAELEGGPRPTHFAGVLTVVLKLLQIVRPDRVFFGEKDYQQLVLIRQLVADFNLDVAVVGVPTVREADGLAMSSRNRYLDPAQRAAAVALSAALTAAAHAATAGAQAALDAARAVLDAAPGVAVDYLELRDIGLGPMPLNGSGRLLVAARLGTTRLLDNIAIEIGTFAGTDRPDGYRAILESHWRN

The assay addresses Pantothenate synthetase (Mycobacterium tuberculosis (strain ATCC 25618 / H37Rv)) (UniProt P9WIL5). Briefly: Recombinant Mtb pantothenate synthetase (PanC) inhibitors, coupled enzyme, confirmatory (AID 375).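 Note: 0% = full reaction with vehicle and 100% = no enzyme background.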 Particulars: coupled enzyme assay; at 10 µM, stronger effect = higher value.
`c1ccc(-c2noc(C3CCCCC3)n2)nc1`: the inhibition is 0% (inactive).

`O=C(C1CCCO1)N1CCN(C(c2ccccc2)c2ccccc2)CC1` (stereo not given): the inhibition was 0% (inactive). Under `COc1ccc2nc(NC(=O)C3CCCN(S(=O)(=O)c4cccc5nsnc45)C3)sc2c1` (stereo not given) stands 5% (inactive). The same measure for `Cc1ccc(C)c(N2CCN(CCCNC(=O)Cn3cc4c(n3)CCCCC4)CC2)c1`: 2% (inactive). Turning to `O=C(NC1CCCCCC1)c1cc(S(=O)(=O)N2CCC3(CC2)OCCO3)ccc1F`, the inhibition was 5% (inactive). In the case of `CCCCC(CC)CNC(=O)C1CCCN(S(=O)(=O)c2cnc[nH]2)C1` (stereo not given), the inhibition is 0% (inactive). With `CCN(CC)S(=O)(=O)N1CCC(C(=O)NC2CCCc3ccccc32)CC1` (stereo not given), the inhibition was 0% (inactive). `O=C(NCCCN1CCN(c2cccc(Cl)c2)CC1)c1ccc(N2CCCC2=O)cc1`: the inhibition is 1% (inactive). As to `CC(C)C(c1nnnn1C1CCCC1)N1CCN(C(=O)c2ccco2)CC1` (stereo not given), the inhibition was 3% (inactive).

Regarding `Cc1ccc(N2CC(C(=O)N3CCN(C(=O)c4ccco4)CC3)CC2=O)cc1` (stereo not given), the inhibition was 0% (inactive).

Take `COc1ccc(CCNC(=O)c2cc(-c3cc(C)c(C)cc3O)n[nH]2)cc1OC`: the inhibition is 0% (inactive). Under `COC(=O)C1=C(C)NC(C)=C(C(=O)OC)C1C(=O)OC1CCCCC1=O` (stereo not given) stands 0% (inactive).

Regarding `COc1ccccc1C(=O)NCCc1nc2ccccc2n1C`, the inhibition is 1% (inactive).

For the compound `CC(C)c1cc(C(=O)NCc2ccco2)no1`, the inhibition was 0% (inactive). For `Cc1ccc(C(c2nnnn2CCC(C)C)N2CCN(C)CC2)cc1` (stereo not given), the inhibition is 2% (inactive). Turning to `CCN1CCN(c2c(Cl)cccc2NC(=O)c2ccc3c(c2)OCCO3)CC1`, the inhibition is 0% (inactive). As for `CN=C(Nc1cc(C)nn1-c1ccccc1)c1ccccc1`, the inhibition was 0% (inactive). Consider `C=Cn1c(C(=O)O)cc(CC)c1-c1ccccc1`, for which the inhibition was 9% (inactive). The same measure for `CCCCn1c(SCC(=O)Nc2ccc(OC)cc2)nc2ccc(N3CCOCC3)cc2c1=O`: 0% (inactive); for `COc1cccc(OCC(O)CN2CCN(CCO)CC2)c1` (stereo not given): 0% (inactive).

As to `Cc1ccc(Cn2nnc3c(=O)[nH]c(C4CCN(C(=O)c5cccs5)CC4)nc32)cc1`, the inhibition is 0% (inactive). For `Cc1cc(NC(=O)C(C)(C)C)no1`, the inhibition is 0% (inactive). As to `CCCOC(=O)c1[nH]c2c(c1C)C(=O)CC(c1ccc(OC)c(OC)c1)C2` (stereo not given), the inhibition was 0% (inactive). Regarding `CCn1cc(C(=O)OCC(=O)OC2CC(C)CCC2C(C)C)c(=O)c2ccc(C)nc21` (stereo not given), the inhibition was 5% (inactive).

Regarding `CC(C)CC(=O)N1CCN(S(=O)(=O)c2ccc(F)cc2)CC1`, the inhibition was 0% (inactive). Regarding `CCC1CCCCN1C(=O)C1CC(c2cc(Cl)c(OC)cc2OC)=NO1` (stereo not given), the inhibition was 1% (inactive).

Turning to `COCC(C)NC(=O)NC(=O)c1ccc(Cl)cc1` (stereo not given), the inhibition is 0% (inactive). Consider `COc1cc2c(cc1OC)C(C)N(C(=O)c1cc3n(n1)C(C(F)(F)F)CC(c1ccco1)N3)CC2` (stereo not given), for which the inhibition is 6% (inactive). For the compound `Cc1ccc(NC(=O)CSc2nnc(NC(=O)CN3CCOCC3)s2)cc1`, the inhibition was 5% (inactive).

Regarding `O=C(CSc1nc2ccccc2s1)N1CCOCC1`, the inhibition was 0% (inactive). As for `CCCS(=O)(=O)C(=C1Nc2ccccc2N1)S(=O)(=O)CCC`, the inhibition was 1% (inactive). Under `O=C(NCc1ccc2c(c1)OCO2)C1CCC(CNc2c(N3CCCCC3)c(=O)c2=O)CC1` (stereo not given) stands 0% (inactive). The same measure for `CCOc1ccccc1C1CC(c2ccc(Br)cc2)Nc2nc(N)nn21` (stereo not given): 10% (inactive); for `CC(=O)O[C@H]1C(=O)[C@]2(C)[C@H]([C@H](OC(=O)c3ccccc3)[C@]3(O)C[C@H](OC(=O)[C@H](O)[C@@H](NC(=O)c4ccccc4)c4ccccc4)C(C)=C1C3(C)C)[C@]1(OC(C)=O)CO[C@@H]1C[C@@H]2O`: 9% (inactive). The same measure for `Cc1ccc(N2CCN(S(=O)(=O)N(C)C)CC2)c(C)c1`: 0% (inactive); for `O=C(NCCN1C(=O)C2C3C=CC(C3)C2C1=O)Nc1ccccn1` (stereo not given): 0% (inactive); for `CC1CN(C(=O)CSc2nnc(-c3ccc(Cl)cc3)n2C)CC(C)O1` (stereo not given): 0% (inactive). Consider `CC(=O)N1CCC2(CC1)CC(=O)c1cc(OCC(=O)NCc3ccc(C)cc3)ccc1O2`, for which the inhibition is 3% (inactive). Take `CCC(=O)Nc1c(C#N)c2nc3ccccc3nc2n1-c1ccccc1C`: the inhibition is 16% (inactive). In the case of `CCN1CCN(c2nc3c(C)cccn3c(=O)c2/C=C(\C#N)S(=O)(=O)c2ccccc2)CC1`, the inhibition is 0% (inactive).
